Reference: the supplement of paper PMC10646978
± gives the standard deviation.

Tests used:
Settings in all cases: modulator concentration 10 µM
[1] = test system: RAW-Dual (murine macrophage reporter line); assay: NF-kB reporter (SEAP) activity fold change vs agonist alone; higher = enhanced NF-kB activity
Procedure, shortened: (§1)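 RAW-Dual murine macrophage reporter cells were plated at 50 000 per well in 384-well plates, pin-transferred compound to 10 μM final, and pre-incubated for 1 hour at 37 °C before a PRR agonist was added and the cells incubated overnight. NF-κB activity was read from supernatant SEAP with QUANTI-Blue at 620 nm absorbance, and IRF activity from Lucia luciferase with QUANTI-Luc by luminescence. Each signal was expressed as fold change by dividing by the mean agonist-only control on the same plate. Two replicate plates were averaged, with errors obtained by propagation.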

[2] = test system: RAW-Dual (murine macrophage reporter line); assay: IRF reporter (Lucia luciferase) activity fold change vs agonist alone; higher = enhanced IRF activity
Procedure, shortened: as §1

[3] = test system: RAW-Dual (murine macrophage reporter line); assay: viability score (confluency relative to resting cells, overnight) (fraction); higher = more viable, active = viable (0.7 or more)
Procedure, shortened: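 RAW-Dual macrophages in 384-well plates were treated overnight with compound at 10 μM final. IncuCyte imaging recorded confluency, and IncuCyte software built two confluency masks across every imaged well. The viability score expresses confluency relative to resting cells and was judged against a cutoff, which a compound met only if both masks exceeded 70% of resting cells.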

[4] = agonist: CpG ODN 1826 0.5 ug/mL

In the case of `c1cncc(CSc2ccc(-c3ccncc3)nn2)c1`, the NF-kB reporter [1, 4] is reported as 0.532 ± 0.17, the NF-kB reporter ([1]; agonist: LPS 0.1 ug/mL) is reported as 0.711 ± 0.071 and the NF-kB reporter ([1]; agonist: MPLA […]) is reported as 0.919 ± 0.062. The IRF reporter ([2]; agonist: 3'3'-cGAMP 10 ug/mL) was 0.53 ± 0.037, the IRF reporter ([2]; agonist: LPS 0.1 ug/mL) was 0.647 ± 0.079 and the IRF reporter ([2]; agonist: MPLA […]) was 0.58 ± 0.13. For the same compound, the viability score [3] was 0.892 (active).
`COC(=O)C1=C(C)NC(=O)CC1c1c(F)cccc1Cl` (configuration not stated) was tested, and the NF-kB reporter [1, 4] was 0.986 ± 0.083, the NF-kB reporter ([1]; agonist: LPS 0.1 ug/mL) was 0.993 ± 0.087 and the NF-kB reporter ([1]; agonist: MPLA […]) was 0.975 ± 0.041. The IRF reporter ([2]; agonist: 3'3'-cGAMP 10 ug/mL) was 0.87 ± 0.032, the IRF reporter ([2]; agonist: LPS 0.1 ug/mL) was 1.03 ± 0.091 and the IRF reporter ([2]; agonist: MPLA […]) was 1.06 ± 0.14. The viability score [3] was 0.995 (active).
`COCCOC(=O)C1=C(C)NC(=S)NC1c1ccccc1OC` (configuration not stated) was tested, and the NF-kB reporter [1, 4] was 1.03 ± 0.098, the NF-kB reporter ([1]; agonist: LPS 0.1 ug/mL) was 0.995 ± 0.056 and the NF-kB reporter ([1]; agonist: MPLA […]) was 0.956 ± 0.11. It also gave an IRF reporter ([2]; agonist: 3'3'-cGAMP 10 ug/mL) of 0.964 ± 0.039, an IRF reporter ([2]; agonist: LPS 0.1 ug/mL) of 1.38 ± 0.095 and an IRF reporter ([2]; agonist: MPLA […]) of 1.19 ± 0.22. The viability score [3] was 1.01 (active).
With `N#CC(=Cc1cn(Cc2ccccc2Cl)c2ccccc12)c1nn(CCO)c(N)c1C#N` the NF-kB reporter [1, 4] was 0.919 ± 0.077, the NF-kB reporter ([1]; agonist: LPS 0.1 ug/mL) was 0.959 ± 0.053 and the NF-kB reporter ([1]; agonist: MPLA […]) was 0.91 ± 0.058. It also gave an IRF reporter ([2]; agonist: 3'3'-cGAMP 10 ug/mL) of 0.909 ± 0.063, an IRF reporter ([2]; agonist: LPS 0.1 ug/mL) of 1.18 ± 0.17 and an IRF reporter ([2]; agonist: MPLA […]) of 0.936 ± 0.058. The viability score [3] was 1.02 (active).
Work on `O=[N+]([O-])c1ccc(CN2c3ccccc3C3=C(CCCC3)C23CCCCC3)cc1` yielded an NF-kB reporter [1, 4] of 0.959 ± 0.074, an NF-kB reporter ([1]; agonist: LPS 0.1 ug/mL) of 1.04 ± 0.08 and an NF-kB reporter ([1]; agonist: MPLA […]) of 0.936 ± 0.1. The IRF reporter ([2]; agonist: 3'3'-cGAMP 10 ug/mL) was 0.951 ± 0.057, the IRF reporter ([2]; agonist: LPS 0.1 ug/mL) was 1.33 ± 0.16 and the IRF reporter ([2]; agonist: MPLA […]) was 1.6 ± 0.27. For the same compound, the viability score [3] was 1.03 (active).
With `CC1=CCCC(=O)C2CC(C)(C)C2CC1` (configuration not stated) the NF-kB reporter [1, 4] was 0.95 ± 0.13, the NF-kB reporter ([1]; agonist: LPS 0.1 ug/mL) was 0.857 ± 0.11 and the NF-kB reporter ([1]; agonist: MPLA […]) was 0.89 ± 0.083. The IRF reporter ([2]; agonist: 3'3'-cGAMP 10 ug/mL) was 0.876 ± 0.031, the IRF reporter ([2]; agonist: LPS 0.1 ug/mL) was 1.05 ± 0.15 and the IRF reporter ([2]; agonist: MPLA […]) was 1.05 ± 0.3. The viability score [3] was 1.05 (active).
Work on `O=c1[nH]cnc2ccccc12` yielded an NF-kB reporter [1, 4] of 0.416 ± 0.14, an NF-kB reporter ([1]; agonist: LPS 0.1 ug/mL) of 0.159 ± 0.013 and an NF-kB reporter ([1]; agonist: MPLA […]) of 0.215 ± 0.019. For the same compound, the IRF reporter ([2]; agonist: 3'3'-cGAMP 10 ug/mL) was 0.133 ± 0.013, the IRF reporter ([2]; agonist: LPS 0.1 ug/mL) was 0.378 ± 0.098 and the IRF reporter ([2]; agonist: MPLA […]) was 0.0913 ± 0.014. For the same compound, the viability score [3] was 0.561 (inactive).
`O=C(CCC(=O)NN=Cc1ccc(O)cc1)NN=Cc1ccc(O)cc1` showed an NF-kB reporter [1, 4] of 0.915 ± 0.073, an NF-kB reporter ([1]; agonist: LPS 0.1 ug/mL) of 0.963 ± 0.062 and an NF-kB reporter ([1]; agonist: MPLA […]) of 0.947 ± 0.036. For the same compound, the IRF reporter ([2]; agonist: 3'3'-cGAMP 10 ug/mL) was 0.973 ± 0.12, the IRF reporter ([2]; agonist: LPS 0.1 ug/mL) was 0.974 ± 0.04 and the IRF reporter ([2]; agonist: MPLA […]) was 0.787 ± 0.085. For the same compound, the viability score [3] was 1 (active).
With `CCN1C(=O)C(=Cc2cc(Br)ccc2OCCOc2ccccc2Cl)SC1=S` the NF-kB reporter [1, 4] was 0.714 ± 0.064, the NF-kB reporter ([1]; agonist: LPS 0.1 ug/mL) was 0.899 ± 0.11 and the NF-kB reporter ([1]; agonist: MPLA […]) was 1.1 ± 0.096. For the same compound, the IRF reporter ([2]; agonist: 3'3'-cGAMP 10 ug/mL) was 0.982 ± 0.057, the IRF reporter ([2]; agonist: LPS 0.1 ug/mL) was 1.14 ± 0.086 and the IRF reporter ([2]; agonist: MPLA […]) was 1.18 ± 0.12. The viability score [3] was 1.02 (active).
In the case of `CCn1cc(C(=O)NN)c(=O)c2cc(F)c(N3CCCCCC3)cc21`, the NF-kB reporter [1, 4] is reported as 0.966 ± 0.076, the NF-kB reporter ([1]; agonist: LPS 0.1 ug/mL) is reported as 0.98 ± 0.091 and the NF-kB reporter ([1]; agonist: MPLA […]) is reported as 0.979 ± 0.12. The IRF reporter ([2]; agonist: 3'3'-cGAMP 10 ug/mL) was 0.965 ± 0.035, the IRF reporter ([2]; agonist: LPS 0.1 ug/mL) was 1.29 ± 0.11 and the IRF reporter ([2]; agonist: MPLA […]) was 1.19 ± 0.12. The viability score [3] was 1.01 (active).
With `N#Cc1ccc(C(=O)Nc2nc(-c3cccs3)c(C(=O)C(F)(F)F)s2)cc1` the NF-kB reporter [1, 4] was 0.789 ± 0.091, the NF-kB reporter ([1]; agonist: LPS 0.1 ug/mL) was 1.06 ± 0.13 and the NF-kB reporter ([1]; agonist: MPLA […]) was 1.09 ± 0.17. For the same compound, the IRF reporter ([2]; agonist: 3'3'-cGAMP 10 ug/mL) was 0.958 ± 0.03, the IRF reporter ([2]; agonist: LPS 0.1 ug/mL) was 1.36 ± 0.21 and the IRF reporter ([2]; agonist: MPLA […]) was 1.54 ± 0.27. For the same compound, the viability score [3] was 1.03 (active).
With `C=C1C(=O)OC2CC3(C)CCCC(C)C3=CC12` (configuration not stated) the NF-kB reporter [1, 4] was 0.85 ± 0.054, the NF-kB reporter ([1]; agonist: LPS 0.1 ug/mL) was 0.72 ± 0.068 and the NF-kB reporter ([1]; agonist: MPLA […]) was 0.685 ± 0.06. For the same compound, the IRF reporter ([2]; agonist: 3'3'-cGAMP 10 ug/mL) was 0.0319 ± 0.0039, the IRF reporter ([2]; agonist: LPS 0.1 ug/mL) was 0.738 ± 0.059 and the IRF reporter ([2]; agonist: MPLA […]) was 0.839 ± 0.15. For the same compound, the viability score [3] was 0.73 (active).
With `Cc1[nH]c2ccccc2c1CCNCc1ccc(/C=C/C(=O)NO)cc1` the NF-kB reporter [1, 4] was 0.22 ± 0.015, the NF-kB reporter ([1]; agonist: LPS 0.1 ug/mL) was 1.58 ± 0.1 and the NF-kB reporter ([1]; agonist: MPLA […]) was 2.77 ± 0.17. The IRF reporter ([2]; agonist: 3'3'-cGAMP 10 ug/mL) was 0.0565 ± 0.0025, the IRF reporter ([2]; agonist: LPS 0.1 ug/mL) was 0.355 ± 0.032 and the IRF reporter ([2]; agonist: MPLA […]) was 0.509 ± 0.06. For the same compound, the viability score [3] was 0.055 (inactive).
With `O=C(O)CSCC(=O)NC1CCSC1=O` (configuration not stated) the NF-kB reporter [1, 4] was 0.824 ± 0.065, the NF-kB reporter ([1]; agonist: LPS 0.1 ug/mL) was 0.898 ± 0.11 and the NF-kB reporter ([1]; agonist: MPLA […]) was 1.04 ± 0.12. It also gave an IRF reporter ([2]; agonist: 3'3'-cGAMP 10 ug/mL) of 1.01 ± 0.06, an IRF reporter ([2]; agonist: LPS 0.1 ug/mL) of 1.36 ± 0.13 and an IRF reporter ([2]; agonist: MPLA […]) of 1.5 ± 0.15. The viability score [3] was 1 (active).
With `CCC(C)C(=O)OC1CCC=C2C=CC(C)C(CCC3CC(O)CC(=O)O3)C21` (configuration not stated) the NF-kB reporter [1, 4] was 0.946 ± 0.11, the NF-kB reporter ([1]; agonist: LPS 0.1 ug/mL) was 0.83 ± 0.061 and the NF-kB reporter ([1]; agonist: MPLA […]) was 1 ± 0.094. It also gave an IRF reporter ([2]; agonist: 3'3'-cGAMP 10 ug/mL) of 0.941 ± 0.046, an IRF reporter ([2]; agonist: LPS 0.1 ug/mL) of 1.24 ± 0.23 and an IRF reporter ([2]; agonist: MPLA […]) of 1.33 ± 0.32. For the same compound, the viability score [3] was 1.05 (active).
`O=C(NCC1(O)CCc2ccccc2C1)c1cccc(C(F)(F)F)c1` (configuration not stated) showed an NF-kB reporter [1, 4] of 0.848 ± 0.041, an NF-kB reporter ([1]; agonist: LPS 0.1 ug/mL) of 0.939 ± 0.1 and an NF-kB reporter ([1]; agonist: MPLA […]) of 0.957 ± 0.054. The IRF reporter ([2]; agonist: 3'3'-cGAMP 10 ug/mL) was 0.989 ± 0.045, the IRF reporter ([2]; agonist: LPS 0.1 ug/mL) was 1.09 ± 0.26 and the IRF reporter ([2]; agonist: MPLA […]) was 1.12 ± 0.43. For the same compound, the viability score [3] was 0.994 (active).
